Assay outcomes as filed in PubChem BioAssay.
In the library only some 1.6% were active in any assay of this set; here they are far more common.
PKA-R2B activ: activators of human PKA-R2B complex; activation, % at 11.4 µM; PKA-R2B holoenzyme dissociation, Cy5-IP20 fluorescence polarization; R2B truncated from residue 108, S112A mutant; 0% DMSO only, 100% 113 µM cGMP; actives 0.079% (n = 340,000); P22694+P31323;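 active = activation above a cutoff set at the mean over all compounds plus 3 SD, cut at about 18% in these data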;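 also: higher means more holoenzyme dissociation and a rise in polarization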
ATG4B inhibitor: ATG4B (human) cysteine protease inhibition; Q9Y4P1; ATG4B cleavage of LC3-PLA2, NBD-HPC fluorescence, 1 h; inhibition, % at 8.33 µM; actives 0.51% (n = 340,000)
Target sequence (Q9Y4P1 whole entry, looked up): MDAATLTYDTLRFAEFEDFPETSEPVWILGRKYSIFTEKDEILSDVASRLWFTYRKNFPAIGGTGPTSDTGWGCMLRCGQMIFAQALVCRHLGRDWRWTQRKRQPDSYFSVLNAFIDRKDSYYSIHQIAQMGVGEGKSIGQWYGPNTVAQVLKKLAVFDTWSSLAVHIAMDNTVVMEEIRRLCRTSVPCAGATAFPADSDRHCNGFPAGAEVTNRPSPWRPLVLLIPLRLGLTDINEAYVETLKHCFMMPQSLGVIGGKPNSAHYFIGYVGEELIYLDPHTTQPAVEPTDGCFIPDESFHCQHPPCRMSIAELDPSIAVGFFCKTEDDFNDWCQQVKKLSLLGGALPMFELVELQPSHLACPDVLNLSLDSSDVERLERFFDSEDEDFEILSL
CendR NRP1 mod: NRP-1/CendR interaction modulation. FAM-RPARPAR peptide binding to NRP-1, fluorescence polarization. inhibition, % at 25 µM. actives 0.85% (n = 360,000). AID 602438;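 active = inhibition or corrected inhibition above about 18%, plus a signal ratio from 0.5 to 1.5, limit read from the data, passing the limit was not always enough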
VLA-4 inh: inhibition in a human VLA-4 binding assay; inhibition, % (about 7 µM as worked out from the volumes in the protocol); VLA-4 expressing cells, ligand binding flow cytometry; AID 2557; actives 0.2% (n = 330,000); in the data active = inhibition above about 50%
PKA-R1A act: activators of PKA-R1A complex | actives 0.083% (n = 340,000) | PKA-R1A dissociation, Cy5-IP20 fluorescence polarization; scaled: DMSO 0%, 113 µM cGMP 100% | P00514+P68181 | activation, % at 11.4 µM | AID 504707;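 active = percent activation above the mean of all tested compounds plus 3 SD, cut at about 19% in these data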;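 also: higher means more PKAc released from R1A so a rise in polarization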
VLA-4 allo CP: human VLA-4 allosteric modulation in cherry picked compounds | AID 2813 | inhibition, % at 6.7 µM | U937 cells, HUTS-21 LIBS mAb binding, flow cytometry; LDV ligand present at threefold Kd | shares compounds with VLA-4 inh | actives 2% (n = 1,300);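 also: 0% = ligand without compound and 100% = no ligand background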
The depositor's hits bear a star; i = inactive; . = not tested or not shown; ! = repeats disagree. Rule as the data show it, unless noted: active = inhibition above about 40%; inactive = the rest.

SMILES	PKA-R2B activ	ATG4B inhibitor	CendR NRP1 mod	VLA-4 inh	PKA-R1A act	VLA-4 allo CP
COc1ccc([C@H]2CC(=O)C=C(c3cc(Cl)ccc3C)C2)cc1	0	5	2	-9	7	.
S=C(NCc1ccccc1)NC1CCCCC1	-4	4	-3	-1	1	.
CCN(C(=O)Cn1c(=O)oc2ccccc21)c1cccc(C(F)(F)F)c1	-15	-9	4	-10	-4	9
CCN(CC)CCn1c2c(c(SCC(=O)Nc3cc(OC)cc(OC)c3)nc1=O)CCC2	-6	-5	-1	2	-11	.
CC(OC(=O)c1cnccn1)C(=O)c1ccccc1 (stereo not drawn)	5	3	13	6	-1	.
Cn1c(NC(=O)c2ccc(C(C)(C)C)cc2)cc(=O)n(C)c1=O	-4	0	12	53*	0	4
COC1=CC(=O)C[C@@H](C)[C@]12Oc1c(Cl)c(OC)cc(OC)c1C2=O	0	1	-7	54*	1	7
CN=c1scc(-c2ccccc2F)n1/N=C(\C)c1cccnc1	-6	16	1	1	-16	.
Cc1noc(C)c1NC(=O)N(C)C[C@H]1OCc2cnnn2CCCC(=O)N([C@H](C)CO)C[C@@H]1C	2	.	-8	.	5	.
O=C1CCCc2ccccc2N1Cc1ccc(F)cc1	1	-2	10	52*	7	1
CC(C)C(NS(=O)(=O)c1ccc2c(c1)C(C)(C)C(=O)N2C)C(=O)NCc1ccccc1Cl (stereo not drawn)	-5	-7	-20	74*	-4	-15
CCCOc1ccc(F)cc1-c1cc(C(=O)Nc2ccc(C(C)C)cc2)[nH]n1	.	.	-6	.	.	.
CC(C)(C)OC(=O)[C@H](NC(=O)OCc1ccccc1)c1ccccc1	-2	19	0	15	1	.
Cc1ccc(Nc2cc(=O)oc3ccccc23)c(C)c1	7	1	9	-15	-1	.
O=C(NCCCN1CCCC1=O)C(=O)NCC1OCCN1S(=O)(=O)c1cc(F)ccc1F (stereo not drawn)	-13	.	16	.	1	.
COc1ccc(CNC(=O)C2CCN(S(=O)(=O)c3ccc4nc5c(c(C(=O)O)c4c3)CC(C)CC5)CC2)cc1 (stereo not drawn)	9	3	-8	3	2	.
COc1ccc(CCN2C(=O)COc3ccccc3C2C(=O)Nc2ccc3c(c2)OCCO3)cc1OC (stereo not drawn)	.	.	-3	.	.	.
COc1ccc(-c2sc3ccc(OC)cc3c2-c2ccc(OCCN3CCOCC3)cc2)cc1	-9	3	4	.	-10	1
Cc1cc(C)cc(-c2nnc(SCC(=O)c3c(N)n(C4CC4)c(=O)[nH]c3=O)o2)c1	8	-3	6	.	9	.
COc1ccc(-c2noc(CCC(=O)NCCCN3CCN(c4ccc(F)cc4)CC3)n2)cc1	3	6	-4	57*	-10	-6
O=C(C1CCC(CNS(=O)(=O)c2cccc3cccnc23)CC1)N1CCc2ccccc21 (stereo not drawn)	-8	-16	2	53*	-2	11
COCCn1c(C)nnc1SCC(=O)NNC(=O)c1ccc(Br)cc1	-11	4	2	.	-6	.
O=c1c2[nH]c3cccc(Cl)c3c2ncn1Cc1ccco1	4	-2	0	-1	6	14
O=C(c1ccccc1)c1ccc2nc(N3CCN(C(=O)c4ccco4)CC3)c3nncn3c2c1	-4	-15	-33	55*	-6	-5
Cc1cc(C)n(-c2nc3c(c(=O)[nH]c(=O)n3C)n2Cc2cccc(Br)c2)n1	0	-10	-6	54*	4	6
SMILES	PKA-R2B activ	ATG4B inhibitor	CendR NRP1 mod	VLA-4 inh	PKA-R1A act	VLA-4 allo CP
CC(C)[C@@H](COc1ccccc1)N1CCN(Cc2ccccc2)CCC1=O	8	-1	12	2	5	.
Cc1ccc(C(=O)c2cc([N+](=O)[O-])ccc2N2CCOCC2)cc1C	-3	-14	0	18	-9	7
CCCC1NC(=O)c2cccnc2-n2c1nc1ccc(Cl)cc1c2=O (stereo not drawn)	4	.	-6	.	3	.
COC(=O)c1ccc(NC(=S)N2CCC(C(N)=O)CC2)cc1	-11	-3	-1	46	-9	8
CC(C)CN(C(=O)Cn1c(C(F)(F)F)nc2ccccc21)C1CCS(=O)(=O)C1 (stereo not drawn)	1	-3	12	-1	-4	.
CCN1CCN(c2nc(Nc3cccc(OC)c3)nc(N)c2[N+](=O)[O-])CC1	-4	-5	0	44	-20	-28
C=CCC[C@H](Cc1ccc(F)cc1)C(=O)OC[C@@H](C)NC(=O)[C@@H](CC=C)CC(=O)N[C@@H](CO)Cc1ccccc1	7	-13	-6	63*	-13	-1
O=C(O)CCCn1cc(NC(=O)COc2ccc([N+](=O)[O-])cc2)cn1	-7	3	9	5	6	.
Cc1ccc(C(=O)c2cc([N+](=O)[O-])ccc2N2CCOCC2)c(C)c1	4	0	4	26	-5	50*
CCOc1ccc(-c2[nH]nc3c2C(c2ccc(O)cc2)C(C#N)=C(N)O3)cc1 (stereo not drawn)	2	-11	3	4	3	.
COc1ccccc1NC(=O)C(=O)NCCCN1CCCC1=O	2	7	2	2	-5	.
C#CCOc1ccc2c(C)cc(=O)oc2c1	-1	2	-10	52*	-15	i
COCCN(C(=S)Nc1ccc(OC)c(Cl)c1)C1CCN(C(C)=O)CC1	6	.	-3	.	5	.
S=C(NCCCc1ccccc1)Nc1ccccc1Cl	-6	29	0	50*	-6	19
CCC(C)NC(=O)[C@@H]1CSC2c3ccccc3C(=O)N21 (stereo partly drawn)	-5	1	1	6	4	.
COC(=O)c1c(C(=O)OC)c(-c2ccc(F)cc2)n2c1CS(=O)(=O)C2	5	0	-4	41	6	-13
COc1cc(CC(=O)OCC(=O)c2ccc3c(c2)OCCO3)cc(OC)c1OC	7	-10	17	91*	-6	-6
Cc1ccc(C(=O)C(OC(=O)c2cnccn2)c2ccccc2)cc1 (stereo not drawn)	2	-7	-6	48	-7	-9
COc1ccc(CC(N)c2csc(NC(=O)C(c3ccccc3)c3ccccc3)n2)cc1 (stereo not drawn)	.	.	-18	.	.	.
Cc1cc(NC(=O)CSc2nc(-c3ccco3)cc(C(F)(F)F)n2)n(-c2ccccc2)n1	-1	10	-17	-4	-15	.
COc1cccc(-c2sc3ccccc3c2-c2ccc(OCCN3CCCC3)cc2)c1	1	4	17	64*	-13	38
NC(CCc1ccccc1)c1csc(Nc2nncc3ccccc23)n1 (stereo not drawn)	.	.	-3	.	.	.
COc1cc(-c2cc(C(=O)N3CCN(c4ccccn4)CC3)c3ccccc3n2)cc(OC)c1OC	-12	-15	1	-6	-12	-6
CCCC(=O)N1CCC1(C)C(=O)Nc1scc(C)c1C#N (stereo not drawn)	.	.	-5	.	.	.
